biological target: Large ribosomal subunit protein eL14A (UniProt P36105); experiment: cross-link between two proteins; cross-linking mass spectrometry
Sequence (P36105 whole entry): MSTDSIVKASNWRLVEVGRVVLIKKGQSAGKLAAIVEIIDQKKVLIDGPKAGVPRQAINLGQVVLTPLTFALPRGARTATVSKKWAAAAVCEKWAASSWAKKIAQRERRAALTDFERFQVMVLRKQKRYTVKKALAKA

Large ribosomal subunit protein uL13B, P26785, sequence (P26785 whole entry): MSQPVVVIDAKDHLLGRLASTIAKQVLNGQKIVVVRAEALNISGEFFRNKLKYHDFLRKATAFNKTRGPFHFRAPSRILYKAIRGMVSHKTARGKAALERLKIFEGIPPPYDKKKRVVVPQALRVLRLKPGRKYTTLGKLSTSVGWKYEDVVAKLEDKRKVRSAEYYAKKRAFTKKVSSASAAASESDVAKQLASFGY
Large ribosomal subunit protein eL32, P38061, sequence (P38061 whole entry): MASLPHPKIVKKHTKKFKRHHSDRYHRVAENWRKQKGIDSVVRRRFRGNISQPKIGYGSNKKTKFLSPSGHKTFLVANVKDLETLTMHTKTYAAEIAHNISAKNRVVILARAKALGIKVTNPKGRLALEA
Large ribosomal subunit protein uL13A, P26784, sequence (P26784 whole entry): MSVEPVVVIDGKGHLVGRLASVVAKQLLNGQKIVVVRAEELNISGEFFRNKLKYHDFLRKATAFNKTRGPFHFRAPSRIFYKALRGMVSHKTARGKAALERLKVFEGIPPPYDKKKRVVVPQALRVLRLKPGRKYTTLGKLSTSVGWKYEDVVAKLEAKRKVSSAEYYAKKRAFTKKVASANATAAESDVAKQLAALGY

Listed as a hit, yes:
Large ribosomal subunit protein uL13B, P26785
Large ribosomal subunit protein uL30A, P05737
Large ribosomal subunit protein uL13A, P26784

biological target: Ribosome biogenesis protein ALB1 (UniProt P47019); experiment: as above
Sequence (P47019 whole entry): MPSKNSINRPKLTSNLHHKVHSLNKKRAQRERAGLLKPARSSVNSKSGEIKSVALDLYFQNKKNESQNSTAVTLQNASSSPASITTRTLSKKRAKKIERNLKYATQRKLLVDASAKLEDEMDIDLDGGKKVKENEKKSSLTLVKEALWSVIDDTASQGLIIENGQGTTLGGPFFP

Listed as a hit, yes:
Large ribosomal subunit protein eL6B, P05739
Large ribosomal subunit protein eL32, P38061
Large ribosomal subunit protein uL24A, P05743
